Sampled rows, rich in hits. Any-hit rate of the full collection: about 13%.
Lamin A splicing = qHTS Assay for Modulators of Lamin A Splicing | hit rate 0.01% among 200,000 | Potency, µM (titrated, usually from 46.1 µM), actives largely listed as inhibitors | HeLa LMNA splicing GFP/RFP minigene ratio, 48 h; active means well fitted inhibition curve with a large enough effect in the signal ratio, with a control signal flat, not every such curve was filed as active; inconclusive means small, poorly fitted or top-dose-only effect, or effect the other way, or a change in a side signal; the % refers to the signal ratio
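S3 HeLa stable clones carrying a lamin A-EGFP splicing minigene plus DsRed2 were seeded at 600 cells/well in Opti-MEM with 2% FBS, pin-dosed and incubated 48 h at 37°C. Acumen cytometry (488 nm) gave the GFP/RFP total-intensity ratio.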
miR-21 act = qHTS Assay for Modulators of miRNAs and/orActivators of miR-21. HeLa miR-21 FLuc reporter, luciferase, 48 h. Potency, µM (series often up to 38.3 µM), usual class: activators. 340,000 tested, under 10 active. AID 2288, 2010;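 further: miR-21 action dims this reporter so a rising signal means less miR-21 action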
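Compounds were titrated across several concentrations (up to approximately 40 uM) and incubated 48 hours with HeLa miR-21-FLuc reporter cells (miR-21 target sequence downstream of FLuc, endogenous miR-21). Readout was firefly luciferase luminescence after lytic detection reagent.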
G9a inh = qHTS Assay for Inhibitors of Histone Lysine Methyltransferase G9a. Histone-lysine N-methyltransferase EHMT2 (Homo sapiens), Q96KQ7. G9a H3K9 monomethylation, AlphaScreen, 2 h. Potency, µM (series often up to 102 µM), actives largely listed as inhibitors. hit rate 8.8% among 350,000. AID 504332, 2011; further: nearly all actives have a fitted effect of over 75% in size
Target sequence (Q96KQ7 913-1193 limits assumed): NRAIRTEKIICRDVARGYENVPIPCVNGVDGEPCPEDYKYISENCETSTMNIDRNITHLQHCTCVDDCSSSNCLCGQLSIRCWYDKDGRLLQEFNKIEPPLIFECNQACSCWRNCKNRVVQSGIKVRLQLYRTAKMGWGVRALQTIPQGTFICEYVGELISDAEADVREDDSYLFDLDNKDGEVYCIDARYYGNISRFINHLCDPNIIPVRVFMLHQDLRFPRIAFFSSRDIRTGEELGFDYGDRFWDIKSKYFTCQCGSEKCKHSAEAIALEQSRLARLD
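Signal arises when biotinylated H3K9 peptide, once monomethylated, bridges streptavidin donor and antibody-captured acceptor beads. Enzyme at 20 nM was preincubated 15 min with test compounds; peptide 500 nM and SAM 20 uM then reacted for 2 h.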
Sfp PPTase inh = qHTS Assay for Inhibitors of Bacillus subtilis Sfp phosphopantetheinyl transferase (PPTase); AID 1490, 2009; hit rate 3.5% among 310,000; Potency, µM, usual class: inhibitors; Biochemical Sfp PPTase activity, qHTS; 4'-phosphopantetheinyl transferase ffp (Bacillus subtilis), Q9F4F7;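 further: the enzyme is Sfp with the accession as filed and its product quenches rhodamine fluorescence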
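Buffer: 50 mM Hepes-Na pH 7.6, 10 mM MgCl2, 0.01% Nonidet P-40, 0.01% BSA. Enzyme 15 nM, pre-exposed to compound 15 min; substrates then added and fluorescence change tracked over 30 min.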
KDM4E inh = qHTS Assay for Inhibitors of Human Jumonji Domain Containing 2E (JMJD2E); Lysine-specific demethylase 4E (Homo sapiens), B2RXH2; JMJD2E catalytic domain, FDH-coupled NADH fluorescence (FDH is formaldehyde dehydrogenase); Potency, µM (highest dose often 57.1 µM), actives largely listed as inhibitors; hit rate 1.6% among 230,000; AID 2147, 2009; active means well fitted inhibition curve with a large enough effect, not every such curve was filed as active; inconclusive means small, poorly fitted or top-dose-only effect, or another doubt; inactive means no such curve, though single readings can be large or run the other way; further: nearly all actives have a fitted effect of over 50% in size
Target sequence (B2RXH2 1-337 limits assumed): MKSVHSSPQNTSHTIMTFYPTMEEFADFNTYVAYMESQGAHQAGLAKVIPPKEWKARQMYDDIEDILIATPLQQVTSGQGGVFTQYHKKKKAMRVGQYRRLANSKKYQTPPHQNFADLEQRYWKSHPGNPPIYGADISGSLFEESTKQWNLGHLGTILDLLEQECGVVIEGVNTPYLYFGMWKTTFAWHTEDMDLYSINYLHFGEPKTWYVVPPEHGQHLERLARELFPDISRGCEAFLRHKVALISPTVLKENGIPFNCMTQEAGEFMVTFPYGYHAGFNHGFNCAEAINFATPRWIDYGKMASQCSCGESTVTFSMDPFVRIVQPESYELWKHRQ
ALDH1A1 inh = qHTS Assay for Inhibitors of Aldehyde Dehydrogenase 1 (ALDH1A1) | Potency, µM (doses to about 75.3 µM), actives largely listed as inhibitors | AID 1030, 2008 | Aldehyde dehydrogenase 1A1 (Homo sapiens), P00352 | Purified ALDH1A1, NADH fluorescence, propionaldehyde substrate | hit rate 7.3% among 220,000; active means well fitted inhibition curve with a large enough effect, not every such curve was filed as active; inconclusive means small, poorly fitted or top-dose-only effect, or another doubt; inactive means no such curve, though single readings can be large or run the other way
A number is an active result; [ ] = another dose, or the depositor's remark. Unless noted, the call rests on the fitted dose curve; in most records, active means well fitted curve in the direction sought with a large enough effect; inconclusive means small, poorly fitted or top-dose-only effect, or another doubt; inactive means no such curve, though single readings can be large; an effect the other way counts as inactive or inconclusive.

Cc1ccc(C2c3c(oc4cc(C)c(C)cc4c3=O)C(=O)N2CCCN2CCOCC2)cc1 (configuration not stated) was read as Lamin A splicing inactive, miR-21 act inactive, G9a inh 40µM, Sfp PPTase inh inactive, KDM4E inh inactive and ALDH1A1 inh 11µM.
C/C(CC(=O)NC1CCCCC1)=N\NC(=O)c1ccccc1C was read as miR-21 act inactive, G9a inh 39.8µM and Sfp PPTase inh inactive.
Screening O=c1c(-c2ccco2)[n+]([O-])c2ccccc2n1OCc1ccccc1F returned Lamin A splicing inactive, miR-21 act inactive, G9a inh inactive[12.7 µM], Sfp PPTase inh inactive, KDM4E inh inactive and ALDH1A1 inh inconclusive.
Screening Cn1cc(C(=O)c2ccccc2)cc1-c1nc2ccccc2n1C returned Lamin A splicing inactive, miR-21 act inactive, G9a inh 50.1µM, Sfp PPTase inh inactive, KDM4E inh inactive and ALDH1A1 inh inactive.
Cc1cccc(NC(=O)CSCC(=O)N(CCC(C)C)c2c(N)n(Cc3ccccc3)c(=O)[nH]c2=O)c1 was read as G9a inh 39.8µM.
N=C(N)n1cccn1 was read as G9a inh inconclusive and Sfp PPTase inh 50µM.
For Cc1cccc(C(=O)NC2(C(F)(F)F)N=C(c3ccccc3)N(Cc3ccccc3)C2=O)c1 (configuration not stated) the results were miR-21 act inactive and G9a inh inactive.
Screening O=C(c1ccc2c(c1)OCCO2)N1CCCC(CNS(=O)(=O)c2cccs2)C1 (configuration not stated) returned miR-21 act inactive, Sfp PPTase inh inactive, KDM4E inh inactive and ALDH1A1 inh 2.2µM.
O=C(NC1CCCN(Cc2ccccc2F)C1)c1cccs1 (configuration not stated) was read as miR-21 act inactive, G9a inh inactive[0.501 µM] and Sfp PPTase inh inactive.
Screening O=C(O)C(c1ccccc1)N1C(=O)/C(=C\c2ccc(O)c(O)c2)SC1=S (configuration not stated) returned miR-21 act inactive, G9a inh 7.94µM and Sfp PPTase inh inactive.
Screening Cc1ccc(NC(=O)CC(C)S(=O)(=O)c2ccc3c(c2)NC(=O)CO3)cc1Cl (configuration not stated) returned Lamin A splicing inactive, miR-21 act inactive and G9a inh inactive.
Screening O=c1c(-c2cccs2)nc2cnc(N3CCNCC3)nc2n1CCc1ccccc1 returned Lamin A splicing inconclusive, G9a inh inactive[0.501 µM], Sfp PPTase inh inconclusive and ALDH1A1 inh inconclusive.
`COC(=O)c1[nH]c2cc(OC)c(OC)cc2c1NC(=O)Oc1ccccc1` gave Lamin A splicing inactive, miR-21 act inactive, G9a inh 2.8µM, Sfp PPTase inh 45µM, KDM4E inh inconclusive and ALDH1A1 inh inconclusive.
Screening COc1ccccc1N1CCN(C(=O)c2ccc(N(C)S(=O)(=O)c3ccccc3)cc2)CC1 returned miR-21 act inactive, G9a inh inactive and Sfp PPTase inh inactive.
`COc1ccc(N2CCN(c3nc4ccccn4c(=O)c3/C=C(\C#N)S(=O)(=O)c3ccccc3)CC2)cc1` gave miR-21 act inactive, G9a inh inactive and Sfp PPTase inh inactive.
For CCCn1c2ccccc2c2cnn(CC(=O)N(Cc3ccccc3)C(C)C)c(=O)c21 the results were Lamin A splicing inconclusive, miR-21 act inactive and G9a inh inactive.
Screening Cc1oc(/C=N/NC(=O)CN(c2ccccc2Br)S(C)(=O)=O)cc1Br returned Lamin A splicing inactive, miR-21 act inactive, G9a inh 71µM, Sfp PPTase inh inactive, KDM4E inh inactive and ALDH1A1 inh inconclusive.
For Oc1cccc(/C=N/N=C/c2cccc(O)c2O)c1O the results were miR-21 act inactive, G9a inh 32µM and Sfp PPTase inh inactive.
`Cc1ccc(O)c(NC(=O)CCSc2nc(-c3ccco3)cc(C(F)(F)F)n2)c1` gave miR-21 act inactive and G9a inh inactive.
Brc1nnc2n1-c1ccccc1Sc1ccccc1-2 was read as Lamin A splicing inactive, miR-21 act inactive, G9a inh inactive, Sfp PPTase inh inactive, KDM4E inh inactive and ALDH1A1 inh inactive.
Screening CCCN1C(=S)SC(C)(C)C1/[N+]([O-])=C/c1ccc(S(=O)(=O)NC)cc1 (configuration not stated) returned miR-21 act inactive, G9a inh inactive, Sfp PPTase inh inactive, KDM4E inh inconclusive and ALDH1A1 inh inactive.
`O=C(COC(=O)c1ccc([N+](=O)[O-])o1)Nc1nc2ccccc2s1` gave Lamin A splicing inactive, miR-21 act inactive, Sfp PPTase inh inactive, KDM4E inh inconclusive and ALDH1A1 inh 32µM.
CCc1ccccc1S(=O)(=O)Cc1ccc(C(=O)NCCc2ccc(C)cc2)o1 was read as miR-21 act inactive and G9a inh inactive.
COc1ccc(/C(O)=C2/C(=O)C(=O)N(c3ccccn3)C2c2ccc(F)cc2)cc1 (configuration not stated) was read as miR-21 act inactive, G9a inh inactive and Sfp PPTase inh inactive.
Screening O=C(NCC1CCCO1)c1ccc2c(=O)n(CC3CCCO3)c(=S)[nH]c2c1 (configuration not stated) returned Lamin A splicing inactive, miR-21 act inactive, G9a inh inconclusive, Sfp PPTase inh inactive, KDM4E inh inactive and ALDH1A1 inh 11µM.
For CCN(CC)c1ccc(/C=N/NS(=O)(=O)c2ccc(CNC(C)=O)cc2)cc1 the results were Lamin A splicing inactive, miR-21 act inactive, G9a inh inactive, Sfp PPTase inh inactive, KDM4E inh inactive and ALDH1A1 inh inconclusive.
Screening COc1ccc(OC)c(NC(=O)NNC(=O)COc2ccc(F)cc2F)c1 returned miR-21 act inactive, G9a inh inactive and Sfp PPTase inh inactive.
CC(=O)NC(Cc1ccccc1C)C(=O)NC1CCN(C(=O)c2cccc(C)c2)CC1 (configuration not stated) was read as miR-21 act inactive, G9a inh inactive, Sfp PPTase inh inactive, KDM4E inh inactive and ALDH1A1 inh 20µM.
`S=c1[nH]c2ccccc2n1CCOc1ccccc1` gave miR-21 act inactive and Sfp PPTase inh 89.1µM.
`Cc1cccc(NC(=O)CN(C)S(=O)(=O)c2ccc3c(c2)CCC(=O)N3)c1C` gave miR-21 act inactive and G9a inh inactive.
For Cn1ccc(C(=O)Nc2sc3c(c2C(N)=O)CCCCC3)n1 the results were miR-21 act inactive, G9a inh 22.4µM and Sfp PPTase inh 31.6µM.
Screening CC1CCc2c(sc(NC(=O)c3ccc(N4C(=O)CCC4=O)cc3)c2C(N)=O)C1 (configuration not stated) returned G9a inh inactive[12.7 µM].
For CC1CCc2[nH]c3ccc(C(=O)NCC4CCCO4)cc3c2C1 (configuration not stated) the results were G9a inh 45µM.

Screening results from PubChem.
